Experimental data taken from the supplement of paper PMC10338343.
± gives the standard deviation.

These sequences were tested on MILI (PIWIL2) piRISC loaded with piRNA #1 (26 nt) (assay: pre-steady-state target cleavage rate (min^-1); guide: piRNA #1 5'p-UGAGGUAGUAGGUUGUAUAGUAUCCA; MIWI and MILI are mouse PIWI proteins and EfPiwi is from a freshwater sponge; tags in brackets are library labels; higher = faster piRNA-guided slicing of the target). Details: auxiliary factor: 500 nM mouse GTSF1.
Protocol: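 Cleave-'n-Seq: a library of target RNAs (target site embedded in constant flanks, ACAGCATTCCGCGTTAGTGATATCCG... 5' flank; DNA-blocked outside the site) at 0.1 nM was incubated with 1 nM active mouse MILI or MIWI piRISC (synthetic 5'-monophosphorylated piRNA guide) with or without 500 nM mouse GTSF1 at 33 °C for 1 min to 16 h. Uncleaved targets were sequenced and normalised to non-target controls, and the pooled three trials were fitted to a burst-and-steady-state model to give the pre-steady-state cleavage rate (min^-1; k3 is constrained to at most 1e-4). Sequence is the target site only; target names encode pairing extent (gX:gY) and contiguous / 1-mismatch / 2-mismatch / bulge geometry. Fits with R² ≤ 0 are excluded.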

GGAGACCUAUGAUAACAACCUACGUACCUCA was tested. Which “pre-steady-state target cleavage rate” value did it give?
The value was 0.00286 ± 0.0027.

With GGAGACGAUACUUUACAACCUACUUCCUCA as the sequence, how does the “pre-steady-state target cleavage rate” value read?
Its value is 0.019 ± 0.0078.

GGAGACCUUACUAUACUUCCUACUACCUCA was tested. Which “pre-steady-state target cleavage rate” value did it give?
The value was 0.127 ± 0.011.

With GGAGACCAUUCUAUACUACCUACUACCUCA as the sequence, how does the “pre-steady-state target cleavage rate” value read?
Its value is 0.111 ± 0.013.

With GGAGUGGAUACUAUUCAACCAACUACCUCA as the sequence, how does the “pre-steady-state target cleavage rate” value read?
Its value is 0.0045 ± 0.002.

How did the “pre-steady-state target cleavage rate” value turn out when GGAGACCUAUGAAUACAACCUACUACCGCA was run?
The value was 0.00764 ± 0.003.

How did the “pre-steady-state target cleavage rate” value turn out when GGAGAGGAUACUAUAACAACCUACUACCUCA was run?
The value was 0.161 ± 0.012.

How did the “pre-steady-state target cleavage rate” value turn out when GGAGACCUUACUAUACUUGCUACUACCUCA was run?
The value was 0.0548 ± 0.0062.

How did the “pre-steady-state target cleavage rate” value turn out when GGAGUGGAUGACUAUACAACCUACUACCUCA was run?
Its value is 0.0838 ± 0.019.

For GGAGAGGAUACUGUACAACCUACUACCUCA, which “pre-steady-state target cleavage rate” value is on record?
Its value is 0.121 ± 0.012.

How did the “pre-steady-state target cleavage rate” value turn out when GGAGACCUAUGUAUACAACCUACUACGAGA was run?
The value was 0.013 ± 0.0047.

GGAGACCAUAGUAUACAACCUACUACCACA was tested. Which “pre-steady-state target cleavage rate” value did it give?
Its value is 0.133 ± 0.015.

For GGAGACCUUACUAUACAACCUACUAGCACA, which “pre-steady-state target cleavage rate” value is on record?
The value was 0.0607 ± 0.017.

With GGAGACGAUACUAUACUACCAACUACCUCA as the sequence, how does the “pre-steady-state target cleavage rate” value read?
The value was 0.00729 ± 0.0029.

How did the “pre-steady-state target cleavage rate” value turn out when GGAGACCUAACUAUACAACCUACUAUCUCA was run?
The value was 0.0721 ± 0.017.

Which “pre-steady-state target cleavage rate” value does the source give for GGAGACCUAUGUAUACAACCUACUACCUGA here?
Its value is 0.0463 ± 0.008.

With GGAGACCUUACUAAACAACCUACUACCUGA as the sequence, how does the “pre-steady-state target cleavage rate” value read?
Its value is 0.0914 ± 0.017.

Which “pre-steady-state target cleavage rate” value does the source give for GGAGACCUAUGUAUACACCCUACUACCUCA here?
The value was 0.0161 ± 0.0035.

Which “pre-steady-state target cleavage rate” value does the source give for GGAGACCUAACUGAUACAACCUACUACCUCA here?
The value was 0.183 ± 0.045.

With GGAGACCUUACUAUUCAACCUACUACCUGA as the sequence, how does the “pre-steady-state target cleavage rate” value read?
The value was 0.0942 ± 0.014.

With GGAGACCUAACUAUACAACCUACUUACCUCA as the sequence, how does the “pre-steady-state target cleavage rate” value read?
Its value is 0.135 ± 0.021.

Which “pre-steady-state target cleavage rate” value does the source give for GGAGACCUAACUAUACAUCCUACUACCUGA here?
The value was 0.116 ± 0.039.

How did the “pre-steady-state target cleavage rate” value turn out when GGAGACGAUACUAUACAACAUACUACCUCA was run?
The value was 0.0988 ± 0.0095.

For GGAGACCUAUCUAUACAACGUACUACCUGA, which “pre-steady-state target cleavage rate” value is on record?
Its value is 0.00689 ± 0.0021.

Which “pre-steady-state target cleavage rate” value does the source give for GGAGUCGAUACUAUACAACCAACUACCUCA here?
Its value is 0.0053 ± 0.0019.

Which “pre-steady-state target cleavage rate” value does the source give for GGAGACCUAUCUAUACAACGAACUACCUCA here?
Its value is 0.00423 ± 0.0023.

How did the “pre-steady-state target cleavage rate” value turn out when GGAGACCUAACCUAUACAACCUACUACCUCA was run?
The value was 0.107 ± 0.056.

With GGAGAGGAUACUAUAGCAACCUACUACCUCA as the sequence, how does the “pre-steady-state target cleavage rate” value read?
The value was 0.129 ± 0.012.

With GGAGACCUAACAUUACAACCUACUACCUCA as the sequence, how does the “pre-steady-state target cleavage rate” value read?
Its value is 0.0283 ± 0.0089.

How did the “pre-steady-state target cleavage rate” value turn out when GGAGACCUAUCUAUACAACCUUCUACCACA was run?
Its value is 0.00592 ± 0.0023.

With GGAGUGGAUUCUAUACAACCUACUACCUCA as the sequence, how does the “pre-steady-state target cleavage rate” value read?
Its value is 0.175 ± 0.0091.

How did the “pre-steady-state target cleavage rate” value turn out when GGAGACGAUUCUAUACAAGCUACUACCUCA was run?
The value was 0.239 ± 0.01.

With GGAGACCUAUGAUUACAACCUACAACCUCA as the sequence, how does the “pre-steady-state target cleavage rate” value read?
Its value is 0.00538 ± 0.0023.

How did the “pre-steady-state target cleavage rate” value turn out when GGAGUGGAUAGUAUACAACCUACUACGUCA was run?
The value was 0.0386 ± 0.0083.

GGAGACCUAAUUAUACAACCUACUACCUCA was tested. Which “pre-steady-state target cleavage rate” value did it give?
The value was 0.0979 ± 0.011.

How did the “pre-steady-state target cleavage rate” value turn out when GGAGUGGAUACUAUACAACCUACUACACUCA was run?
Its value is 0.128 ± 0.018.

For GGAGACCUUACUAUACAAGCUACUACCUCA, which “pre-steady-state target cleavage rate” value is on record?
Its value is 0.225 ± 0.015.

GGAGACCUAUCUAUACAACCUACGACCUCA was tested. Which “pre-steady-state target cleavage rate” value did it give?
The value was 0.0973 ± 0.013.

For GGAGACCUAUCUAUACAACCUACUACCCCA, which “pre-steady-state target cleavage rate” value is on record?
The value was 0.123 ± 0.02.

GGAGUGGAUACUAUACAACCUACUACCUGA was tested. Which “pre-steady-state target cleavage rate” value did it give?
The value was 0.0915 ± 0.011.
